Measurements as given in PubChem BioAssay AID606 (Columbia University Molecular Screening Center, 2007).
Among all 52,000 compounds or so, fewer than 10 were called active.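 The calls were made as follows: active = IC50 under 40 µM in the dose-response test; inactive = IC50 of 40 µM or more, or never dose-tested.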 The list is a sample of the results.

Target: Tyrosine-protein phosphatase non-receptor type 22 (Homo sapiens) (UniProt Q9Y2R2)
Assay: LYP phosphatase inhibitors, primary screen, biochemical, DiFMUP fluorescence, recombinant catalytic domain, 10 µM (AID 606)
Conditions: at 10 µM, hits give high values

Chain of Tyrosine-protein phosphatase non-receptor type 22 (Homo sapiens) (Q9Y2R2 whole entry, looked up, the tested form may be a part): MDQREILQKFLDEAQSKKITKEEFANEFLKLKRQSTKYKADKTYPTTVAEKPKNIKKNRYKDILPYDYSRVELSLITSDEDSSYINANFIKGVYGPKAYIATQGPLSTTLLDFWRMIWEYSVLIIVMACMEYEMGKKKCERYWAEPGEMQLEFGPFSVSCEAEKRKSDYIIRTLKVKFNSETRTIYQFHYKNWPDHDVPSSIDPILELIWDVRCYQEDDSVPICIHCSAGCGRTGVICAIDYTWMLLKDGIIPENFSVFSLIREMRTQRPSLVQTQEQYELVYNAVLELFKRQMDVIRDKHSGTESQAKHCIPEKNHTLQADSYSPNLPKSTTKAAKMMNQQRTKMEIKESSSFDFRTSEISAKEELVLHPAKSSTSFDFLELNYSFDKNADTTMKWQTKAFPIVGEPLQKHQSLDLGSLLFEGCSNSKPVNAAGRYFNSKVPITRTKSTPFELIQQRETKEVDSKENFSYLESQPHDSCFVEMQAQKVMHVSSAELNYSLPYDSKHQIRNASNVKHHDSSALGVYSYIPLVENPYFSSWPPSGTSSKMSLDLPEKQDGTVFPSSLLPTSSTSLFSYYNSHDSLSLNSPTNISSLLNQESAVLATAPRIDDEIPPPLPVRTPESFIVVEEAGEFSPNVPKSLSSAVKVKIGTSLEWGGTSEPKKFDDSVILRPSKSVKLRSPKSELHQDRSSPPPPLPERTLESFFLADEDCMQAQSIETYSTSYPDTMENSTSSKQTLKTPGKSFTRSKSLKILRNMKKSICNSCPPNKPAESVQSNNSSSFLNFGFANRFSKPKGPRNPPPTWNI

inhibition, inactive:
COc1ccccc1-n1c(CNc2c(C)cccc2C)nnc1SCC(=O)N1CCOCC1 19.1%, Cc1ccc(-n2c(N)c(C(=O)N3CCOCC3)sc2=S)cc1 15.3%, O=C1CC(c2ccc3c(c2)OCO3)Sc2nc3ccccc3n21 (configuration not stated) 11.4%, CCCCN(CCCC)Cc1ccc(N)cc1 3.2%, COc1ccccc1OCc1nc(C#N)c(N2CCC(C(N)=O)CC2)o1 6.04%, COc1nc(Nc2ccc(-c3nc4ccccc4o3)cc2)nc(N2CCOCC2)n1 9.06%, O=C(C1CCN(S(=O)(=O)c2cccc3cccnc23)CC1)N1CCc2ccccc21 2.25%, CCCCn1c(SCC(=O)N2CCCCC2)nc2cc(S(N)(=O)=O)ccc21 17.2%, C=CCNc1nc(NCCN2CCOCC2)nc(OC)n1 7.44%, COC(=O)c1c(NC(=O)CC2SCC(C(=O)OC)NC2=O)sc2c1CCCC2 (configuration not stated) -6.67%, Cc1onc(-c2ccccc2)c1C(=O)Nc1nc(-c2ccc(F)c(F)c2)cs1 13.4%, CN(C)S(=O)(=O)N1CCN(CC(O)COc2ccc(C(=O)c3ccccc3)cc2)CC1 (configuration not stated) 10.5%, CCOC(=O)N1CCN(Cc2nc3c(c(=O)n(C)c(=O)n3C)n2Cc2cccc3ccccc23)CC1 7.1%, Nc1c(S(=O)(=O)c2cccs2)c2nc3ccccc3nc2n1/N=C/c1cccc(O)c1 13.6%, O=C(NCc1ccco1)C1CCCN(S(=O)(=O)c2ccc(-n3cnnn3)cc2)C1 (configuration not stated) 12%, CC(=O)OCP(C)(=O)COC(C)=O 5.43%, CCN(CC)CCOC(=O)c1ccc(N=CC2=C(O)CC(C)(C)CC2=O)cc1 4.23%, Cc1c(N2C(=O)C(C)SC23C(=O)Nc2ccccc23)c(=O)n(-c2ccccc2)n1C (configuration not stated) 4.85%, COc1ccc(C)cc1NC(=O)C1CCCN1S(=O)(=O)c1ccc2c(c1)CCC(=O)N2 (configuration not stated) 12%, CCN(CC)c1ccc(NC(=O)c2ccco2)c(C)c1 15.3%, CCc1ccc2[nH]c(=O)c(CN(CCN(C)C)C(=O)Nc3ccccc3OC)cc2c1 -7.1%, CCOC(=O)C1CCN(C(=O)CN(C)S(=O)(=O)c2cc(C)ccc2OC)CC1 -35.9%, CCC12CC3CC(C1)CC(C(=O)Nc1nn[nH]n1)(C3)C2 11.3%, CCN1C(=O)c2cccc3c(S(=O)(=O)Nc4c(C)n(C)n(-c5ccccc5)c4=O)ccc1c23 -6.68%, COC(=O)C1=C(C)NC(=O)CC1c1cccc(OC)c1OC (configuration not stated) -0.77%, Cn1c(SCC(=O)Nc2ccc3c(c2)oc2ccccc23)nnc1-c1ccccc1 -0.68%, CCCC(=O)C1=C(c2ccccc2)C(C#N)(C#N)C(C#N)=C1N 12%, Cc1ccc(N(CC(=O)Nc2ccc(S(=O)(=O)N3CCOCC3)cc2)S(C)(=O)=O)cc1C 5.91%, CCOC(=O)CSc1nc2c(c(=O)[nH]c(=O)n2C)n1CCc1ccccc1 12%, CC(=O)NC12CC3CC(C1)CC(C(=O)OCC(=O)Nc1ncc(Cl)c(C)c1Cl)(C3)C2 3.56%, O=C1c2ccccc2S(=O)(=O)N1CC(O)COc1ccc(Cl)cc1 (configuration not stated) 5.66%, CCCCCC(=O)Nc1ccc(N2CCN(S(C)(=O)=O)CC2)cc1 8.48%, CCn1cc(C(=O)NCc2ccco2)c(=O)c2cc(S(=O)(=O)N3CCC(C)CC3)ccc21 2.74%, COC(=O)CSc1nc2c(c(=O)n(C)c(=O)n2C)n1CCCc1ccccc1 4.4%, CCN1C(=O)c2cccc3c(S(=O)(=O)NCCCN4CCOCC4)ccc1c23 8.51%, Cc1cc(NC(=O)COc2cccc(C)c2C)no1 11.1%, Cn1c(SCC(N)=O)nnc1C1CCN(C(=O)NCc2ccccc2)CC1 11.9%, CCOC(=O)c1ccc(-c2n[nH]c(=O)c3ccccc23)cc1 -0.81%, Cc1ccc2c(c1)N(CC(=O)NCc1cccs1)C(=O)CO2 7.47%, O=C(OCN1C(=O)c2ccccc2C1=O)c1cccs1 8.67%, O=C(NCCCc1ccccc1)C1CCN(c2nnc(-n3cccc3)s2)CC1 1.14%, Cn1c(=O)c2cc(S(=O)(=O)N3CCN(c4cccc(C(F)(F)F)c4)CC3)ccc2n(C)c1=O 3.54%, CCn1c(COc2cccc(C)c2)nnc1SCC(=O)Nc1cccc(C(=O)O)c1 7.81%, O=C(CCS(=O)(=O)Cc1ccccc1)N1CCN(Cc2ccccc2)CC1 -7.91%, Cc1cc(Nc2cccc(Cl)c2)n2ncnc2n1 -9.28%, COc1ccc(C(=O)NC2(C(F)(F)F)N=C3SCCN3C2=O)cc1 (configuration not stated) 96.1%, CCOC(=O)N1CCC(n2c(=S)[nH]c3cc(OC)c(OC)cc3c2=O)CC1 -14.3%, COc1cc2c(cc1OC)CN(C(=O)Cc1ccc(OC)c(S(=O)(=O)N3CCOCC3)c1)CC2 1.37%, CCOc1cc(C#N)c(NC(=O)c2ccco2)cc1OCC 7.92%, Cn1nc(-c2ccc(C(=O)Nc3cccnc3)cc2)c2ccccc2c1=O 13.4%, Cc1ccnc(NC(=O)Nc2cccc(F)c2)c1 -13.1%, O=c1c2cc(N3CCOCC3)ccc2[nH]c(=S)n1CCCN1CCCCC1 7.14%, COCCn1nnnc1C(c1ccc(OC)cc1OC)N1CCN(c2ccccc2)CC1 (configuration not stated) 7.1%, COCCN(CCOC)C(=O)c1c[nH]c2ccc(S(=O)(=O)N(C)c3ccc(F)cc3)cc2c1=O -2.71%, C/C=C/c1ccc(OCCCCN2C(=O)NC(C)(C)C2=O)c(OC)c1 0.22%, CCOC(=O)c1cc2c(=O)n3cccc(C)c3nc2n(Cc2ccco2)c1=NC(=O)c1cccnc1 12.3%, CCC(C)NC(=O)CN(c1ccc(OC)cc1)S(=O)(=O)c1ccc(NC(C)=O)cc1 (configuration not stated) -3.53%
